Sm TGR block: blocks Schistosoma mansoni thioredoxin glutathione reductase | Potency, µM (titrated, usually from 114 µM), without a hit: at the top dose activity change, negative = inhibition, actives largely listed as inhibitors | purified TGR, DTNB reduction, TNB absorbance 405 nm | Q962Y6 | 360,000 compounds, 3% hits; also: nearly all actives have a fitted effect of over 60% in size
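Kinetic colorimetric format: TGR-catalysed, NADPH-driven DTNB reduction monitored via TNB absorbance. Enzyme dispensed at 20 nM; compound exposure 15 min at room temperature before reaction start.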
AmpC detergent: blocks E. coli AmpC beta-lactamase in detergent assay. P00811. Potency, µM (top dose mostly 114 µM), inactives show top-dose activity change, negative = inhibition, hits mostly inhibitors. AID 485294. AmpC hydrolysis of nitrocefin, absorbance 480 nm, 0.01% Triton. 370,000 compounds, 0.041% hits;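 also: 0% = no-compound wells and -100% = no-enzyme wells; nearly all actives have a fitted effect of over 25% in size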
Target sequence (P00811 whole entry, looked up): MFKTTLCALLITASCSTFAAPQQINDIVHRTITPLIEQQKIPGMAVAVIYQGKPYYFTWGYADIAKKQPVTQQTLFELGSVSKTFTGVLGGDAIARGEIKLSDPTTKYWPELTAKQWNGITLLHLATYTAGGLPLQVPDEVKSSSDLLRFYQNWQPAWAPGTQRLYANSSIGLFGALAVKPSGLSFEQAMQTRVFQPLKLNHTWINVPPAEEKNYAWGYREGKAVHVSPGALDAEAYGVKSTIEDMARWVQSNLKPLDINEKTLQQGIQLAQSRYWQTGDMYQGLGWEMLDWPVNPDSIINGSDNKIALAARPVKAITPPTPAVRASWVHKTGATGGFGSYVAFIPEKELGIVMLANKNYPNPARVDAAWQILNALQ
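20 mM phosphate pH 7.0 + 0.01% (detergent screen) or 0.0001% Triton X-100; 5.3 nM AmpC reagent; cpd preinc 15 min RT; nitrocefin (800 uM stock) to start; A480 q20 s × 4 min; Activity was normalised to no-enzyme and no-compound control wells.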
AmpC no deterg: inhibitors of E. coli AmpC beta-lactamase without detergent; P00811; AmpC nitrocefin hydrolysis, absorbance 480 nm, 0.0001% Triton; Potency, µM (series often up to 57.1 µM), for inactives: at the top dose activity change, negative = inhibition, usual class: inhibitors; 330,000 compounds, 0.52% hits; AID 485341;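 also: plate controls were no compound for no effect and no enzyme for full effect; nearly all actives have a fitted effect of over 20% in size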
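20 mM phosphate pH 7.0 + 0.01% (detergent screen) or 0.0001% Triton X-100; 5.3 nM AmpC reagent; cpd preinc 15 min RT; nitrocefin (800 uM stock) to start; A480 q20 s × 4 min; Activity was normalised to no-enzyme and no-compound control wells.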
Active calls of the source: *; ? = inconclusive; . = no result given; ! = a repeat was not active; [ ] = dose if it differs, or a comment. Rows were chosen to be rich in hits. Some 3.3% of all compounds tested hit in one or more screens of this group. Calls follow the shape of the dose curve; as a rule, active = well fitted curve in the direction sought with a large enough effect; inconclusive = small, poorly fitted or top-dose-only effect, or another doubt; inactive = no such curve, though single readings can be large; an effect the other way counts as inactive or inconclusive. Unless noted, % is scaled to controls: 0 for no effect and ±100 for the full control effect; potency is read from the fitted curve at half-maximal effect.

SMILES | Sm TGR block | AmpC detergent | AmpC no deterg
O=C(C1CCCN(C2CC(=O)N(c3ccc(Cl)cc3)C2=O)C1)N1CCCC1 (stereo not drawn) | 40µM* | 5% | 5%
COc1cccc(-c2nc(CS(=O)(=O)CC(=O)NCCc3ccc(OC)cc3OC)c(C)o2)c1 | 25µM*! | -6% | 84%
O=C(C[n+]1ccc(-c2cc(C(=O)Nc3cccc(C(F)(F)F)c3)c3ccccc3n2)cc1)c1cccc([N+](=O)[O-])c1 | 45µM* | -5% | 49%
CCOC(=O)C1CCCCN1S(=O)(=O)c1csc(C(N)=O)c1 (stereo not drawn) | -11% | 5% | .
O=C(Oc1ccc([N+](=O)[O-])cc1)c1cncc(Br)c1 | 18µM* | -5% | -28%
Cc1cccc(NC(=O)c2c(C)oc3ncn(CC(C)C)c(=O)c23)n1 | 8% | 1% | .
CCn1nnc(NC(=S)NC(=O)c2ccc(-c3cccc(Cl)c3)o2)n1 | 13µM* | 2% | -34%
O=C(NCc1ccc(Cl)cc1)c1ccc(CS(=O)Cc2cccc(Cl)c2)o1 (stereo not drawn) | -17% | 1% | 71%
COc1cccc(C2C(C(=O)c3ccc(C)o3)=C(O)C(=O)N2c2cc(C)on2)c1 (stereo not drawn) | ? | 0% | -26%
COc1ccc2c(c1)c1c(c(=O)n(-c3ccc(OC)c(OC)c3)c(=O)n1Cc1ccc(F)cc1)n2C | 6% | 0% | .
CC(=O)n1cc(N(C(=O)CCl)c2ccc([N+](=O)[O-])cc2)c2ccccc21 | 0.71µM* | -7% | 28%
CN(C)CCN(C(=O)c1ccc(C(=O)c2ccccc2)cc1)c1nc2cc3c(cc2s1)OCCO3 | 3% | -14% | -3%
Cc1ccc(Cn2c(C)c3cnn(CC(=O)NCCc4ccc(Cl)cc4)c(=O)c3c2C)cc1 | -3% | -3% | .
CCOc1ccc(NC(=O)Cn2c3ncccc3c(=O)n2-c2ccc(CC)cc2)cc1 | -1% | 4% | .
CCc1cccc(NC(=O)c2ccc(CNS(=O)(=O)c3ccc4c(c3)C(C)(C)C(=O)N4C)cc2)c1 | 1% | -13% | .
O=C(NCc1ccco1)c1ccccc1-c1ccccc1 | ? | -12% | -7%
O=C(Nc1ccccc1C(=O)NCc1ccco1)Nc1cccc2ccccc12 | -18% | -5% | 20µM*
O=c1c(O)cccc2cc(O)c(O)c(O)c12 | 8.9µM* | ? | 10µM*
CC1(C)CC(=O)c2cc(-c3nc(-c4ccc(Cl)cc4)cs3)c(=O)n(-c3ccc(Cl)cc3)c2C1 | 7% | 8% | .
O=C(O)c1cc(O)c2c(c1)[C@@H]([C@H]1c3cc(C(=O)O)cc(O)c3C(=O)c3c(O[C@@H]4O[C@H](CO)[C@@H](O)[C@H](O)[C@H]4O)cccc31)c1cccc(O[C@@H]3O[C@H](CO)[C@@H](O)[C@H](O)[C@H]3O)c1C2=O | . | . | 1.3µM*
Oc1ccc(CNc2ccccc2F)c2cccnc12 | 0.11µM* | ? | -21%
Cc1[nH]c2ccc(O)cc2c1CCN | 40µM* | ? | -14%
CCOC(=O)c1sc2ccccc2c1S(=O)(=O)Nc1ccc(CC)cc1 | 15% | 11% | .
Cc1ccc(CN(Cc2ccco2)C(=O)c2ccccc2Br)o1 | -4% | 3% | .
Cc1ccc(S(=O)(=O)NC(=O)Nc2nnc(C3CC3)s2)cc1 | 4% | 2% | 4.5µM*
SMILES | Sm TGR block | AmpC detergent | AmpC no deterg
Cc1cc(C)c(Cn2c(=O)n(CCCC(=O)NCc3ccc4c(c3)OCO4)c(=O)c3sccc32)c(C)c1 | 1% | 20% | .
O=C(C1=C(O)C(=O)N(Cc2ccco2)C1c1cccnc1)c1cc2ccccc2o1 (stereo not drawn) | 25µM* | -2% | -17%
Cc1ccc(C)c(S(=O)(=O)NCC(c2ccco2)N2CCc3ccccc3C2)c1 (stereo not drawn) | 1% | ? | -37%
COc1ccc(N2CCN(c3oc(/C=C/c4ccc(F)cc4)nc3C#N)CC2)cc1 | -2% | 14% | .
Cc1ccccc1N/C(=C(/C(Cl)=C(Cl)Cl)[N+](=O)[O-])n1nnc2ccccc21 | 14µM* | -2% | .
CCC1=[N+](CC(=O)c2ccc(Br)cc2)CCn2c(C)ccc21 | 18µM* | 5% | 28%
N#Cc1c(-c2ccco2)cc(-c2ccccn2)nc1N | 10µM* | 2% | -15%
COc1cccc(Cn2ncc3c4sc(Br)cc4n(C)c3c2=O)c1 | -1% | ? | -12%
Cc1ccc(NC(=O)CN(C)S(=O)(=O)c2ccc3c(c2)CCC(=O)N3)c(C)c1 | -8% | 16% | .
CCOC(=O)c1nnc2c(-c3ccc(Cl)cc3)c(C)nn2c1C | 0% | -4% | .
Cc1ccc(NCC(=O)c2ccc(C)cc2)cc1 | 0% | 2% | -13%
C#CC(=O)N(c1cc(OC)ccc1OC)C(C(=O)NC1CCCC1)c1cccs1 (stereo not drawn) | ? | -1% | 19%
Cc1ccc(NC(=S)N(C)N)cc1Cl | . | 6% | -13%
CCOc1cc(C2C3=C(CCCC3=O)NC3=C2C(=O)CCC3)cc(Cl)c1O | -10%[11.4 µM] | 0% | -3%
CCOC(=O)c1c(C)oc2cc(Br)c(O)c(Br)c12 | 18% | ? | -32%
O=C(c1ccccc1Cl)N1CCCCC1CCN1CCCCC1 (stereo not drawn) | -6% | 1% | .
COc1ccc(N2C(=O)CC(N(CCc3ccccc3)C(=O)/C=C/C(=O)O)C2=O)cc1 (stereo not drawn) | ? | 4% | -14%
CCn1c(SCC(=O)c2ccc(Cl)cc2)nnc1-c1ccoc1C | 25µM* | -14% | -8%
Cc1ccc(C)c(-c2ccc(=O)n(C(C)C(=O)Nc3ccccc3C(F)(F)F)n2)c1 (stereo not drawn) | -1% | 3% | .
COc1ccccc1N1CCN(Cc2cc(Br)c(O)c3ncccc23)CC1 | 3.2µM* | -15% | -17%
O=C(O)c1cccc(N2C(=O)/C(=C/c3ccc(SCc4ccc(Cl)cc4)o3)SC2=S)c1 | 13µM* | 1% | -27%
COc1ccc(C2N3CC4(C)CN2CC(c2ccccc2)(C3)C4=O)cc1 (stereo not drawn) | -1% | 9% | .
COc1cccc(NC(=O)CC2C(=O)OCCN2Cc2ccccc2)c1 (stereo not drawn) | -36% | 6% | .
CCC(=O)N(CCC(Cc1ccccc1)c1ccco1)Cc1ccco1 (stereo not drawn) | ? | 2% | 40%
Cc1occc1C(=O)NCCCCNC(=O)c1ccoc1C | -15% | -2% | -10%
SMILES | Sm TGR block | AmpC detergent | AmpC no deterg
CCOC(=O)N1CCN(C(=O)CS(=O)(=O)c2cn(Cc3ccc(Cl)cc3)c3ccccc23)CC1 | -16% | ? | ?
Cc1noc(/C=C/c2ccco2)c1S(=O)(=O)N1CCC(C(=O)NCc2ccco2)CC1 | ? | -7% | 24%
Fc1ccc(N2CCN(c3ncnc4nc[nH]c34)CC2)cc1 | -1% | ? | 20µM*
COc1cccc(C(=O)N(Cc2cccnc2)c2nc3c(OC)ccc(C)c3s2)c1OC | 27% | -2% | .
CCN1C(=O)CC(N2CCC(C(=O)N3CCCCCC3)CC2)C1=O (stereo not drawn) | -14% | -6% | 3%[2.29 µM]
Cc1ccc(-n2ncc3c(NCCCN(C)C)ncnc32)cc1Cl | 7% | 7% | .
O=C(O)CCc1ccc(-c2cccs2)n1CCC(=O)O | 7.1µM* | -1% | 0%
CCOC(=O)/C(=C/C=C1\Sc2cc(C)c(C)cc2N1CC)C(C)=O | 45µM* | 10% | -1%
O=C(CC(=O)c1ccccc1)Nc1cc(C(F)(F)F)ccc1Cl | 2% | -3% | 25µM*
Cc1ccc(C)c(N2CCN(C(=O)CCS(=O)(=O)c3cc(Br)cc4c3N(C(=O)C3CC3)CC4)CC2)c1 | 0% | 18% | .
O=C(CCNS(=O)(=O)c1cccc2nsnc12)Nc1ccc(F)cc1 | 2% | 7% | .
